Several values for one entry are separate records, joined by “and”; a condition that tells them apart may be missing. Equal values may be shown once. Compounds without any hit were thinned out: in the full panel of roughly 83,000, 20% have a hit.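 Each cell line was grown in a 96-well plate and treated with one concentration of compound for 48 hours. Values below 10 were considered active.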
Experiments:
Experiment in all cases: NCI-60 one-dose screen, 48 h (100 = growth as untreated, 0 = no growth, -100 = all killed)
Settings in all cases: 10 µM unless noted
[1] = tested on: NCI-H23 lung
[2] = tested on: NCI-H226 lung
[3] = tested on: NCI-H322M lung
[4] = tested on: HOP-62 NSCLC
[5] = tested on: NCI-H460 lung
[6] = tested on: HOP-92 NSCLC
[7] = tested on: NCI-H522 lung
[8] = tested on: A549/ATCC NSCLC
[9] = tested on: 786-0 renal
[10] = tested on: COLO 205 colon
[11] = tested on: DU-145 prostate
[12] = tested on: K-562 leukemia
[13] = tested on: MALME-3M melanoma
[14] = tested on: MDA-MB-231 breast
[15] = tested on: RXF 393 renal
[16] = tested on: SF-268 CNS
[17] = tested on: SF-295 CNS
[18] = tested on: SF-539 CNS
[19] = tested on: UACC-257 melanoma
[20] = tested on: M14 melanoma

Measured: growth

CN(C=O)c1ccccc1
inactive: [1] 84.9% | [2] 75.3% | [3] 98.5% | [4] 92.3% | [5] 102% | [6] 84.2% | [7] 92.9% | [8] 105% | [9] 97.1% | [10] 101% | [11] 103% | [12] 97.7% | [13] 87.3% | [14] 84.6% | [15] 105% | [16] 103% | [17] 92.8% | [18] 92.9% | [19] 103% | [20] 95.8%

Oc1cccnc1CN1CCOCC1
inactive: [1] 110% and 95.7% | [2] 99.1% and 95.7% | [3] 98.3% and 102% | [4] 96.6% and 92.7% | [5] 114% and 109% | [6] 88.4% and 84.8% | [7] 93.8% and 120% | [8] 102% and 96.5% | [9] 105% and 101% | [10] 102% and 110% | [11] 108% and 116% | [12] 108% and 105% | [13] 106% | [14] 104% and 86.9% | [15] 114% and 112% | [16] 106% and 116% | [17] 111% and 105% | [18] 92.6% and 94.9% | [19] 99.6% and 98.2% | [20] 109% and 103%

NNC(=O)Nc1ccccc1
inactive: [1] 100% | [2] 95.2% | [3] 96.1% | [4] 103% | [5] 104% | [6] 90.8% | [7] 107% | [8] 113% | [9] 99.8% | [10] 99.1% | [11] 106% | [12] 102% | [13] 99.6% | [14] 91.2% | [15] 108% | [16] 100% | [17] 96.3% | [18] 97% | [19] 108% | [20] 107%

COc1ccc(-n2[nH]c3c(cnc4ccccc43)c2=O)cc1
inactive: [1] 73.1% and 95.9% | [2] 103% and 95.3% | [3] 93.2% and 101% | [4] 100% and 94.5% | [5] 103% and 108% | [6] 99.8% and 102% | [7] 89.2% | [8] 92.4% and 102% | [9] 77.7% and 91.3% | [10] 137% and 119% | [11] 95.8% and 101% | [12] 112% and 90.7% | [13] 63.7% and 105% | [14] 119% | [15] 110% and 98.3% | [16] 103% and 106% | [17] 86.9% and 92.7% | [18] 87.8% and 93.4% | [19] 109% | [20] 92.3% and 104%

CC1=CC(=O)c2cccc(NC3=NCCO3)c21
inactive: [1] 100% | [2] 94.2% | [3] 99.4% | [4] 84.9% | [5] 107% | [6] 77.6% | [7] 87.8% | [8] 92.3% | [9] 91.9% | [10] 102% | [11] 108% | [12] 82.4% | [13] 93.4% | [14] 102% | [15] 117% | [16] 100% | [17] 95.1% | [18] 95.7% | [19] 94.2% | [20] 97.1%
